Common to all, as to test: qHTS profiling for inhibitors of Plasmodium falciparum proliferation (AID 504749); further: nearly all actives have a fitted effect of over 60% in size
Details in all cases: P. falciparum in erythrocytes, SYBR Green DNA, 72 h; series mostly up to 28.7 µM
(Quantitative high-throughput screening tests each substance at several concentrations.)

Test [1] concerns C2A. The gist of the method: (§1)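 Three-day growth assay of blood-stage parasites in erythrocytes (0.3% parasitemia, 2.5% hematocrit) at 37 C, 5% CO2, quantified by SYBR Green DNA staining after overnight detergent lysis.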
In test [2] the test system is CP185. The gist of the method:
as §1

The subject of test [3] is CP191. The gist of the method:
as §1

Test [4] relates to CP192. The method, boiled down: as §1
Test [5] concerns CP194. The method, boiled down:
as §1

Test [6] relates to CP201. The method, boiled down: as §1
For test [7], the system named is CP211. The gist of the method:
as §1

Test [8] relates to CP217. The method, boiled down: as §1
For test [9], the system named is CP215. The gist of the method:
as §1

Test [10] relates to CP203. The gist of the method:
as §1

Records with an inconclusive call do not appear. Activity calls are given as the source filed them. The call rests on the fitted dose curve; in most records, active means well fitted inhibition curve with a large enough effect; inconclusive means small, poorly fitted or top-dose-only effect; inactive means flat fitted curve, though single readings scatter.
Potency means the concentration at half of the fitted maximal effect.

For `COc1ccc(CCN2CCC(Nc3nc4ccccc4n3Cc3ccc(F)cc3)CC2)cc1`, the Potency is 2.51 µM (active) in test [1]; 3.55 µM (active) in [2]; 2.24 µM (active) in [3]; 12 µM (active) in test [4]; 9.53 µM (active) in test [5]; 7.57 µM (active) in test [6]. Also, the figures for the Potency in test [7] and in [8] were 15.1 µM (active) and 3.55 µM (active), respectively.
For `Cc1cc(=O)n(-c2ccccc2)n1C`, the Potency entry in test [1], in test [2], in [3], in test [4], in test [5] and in test [6] was “inactive” each time. Moreover, the Potency entry in test [7], in test [9] and in [8] was “inactive” in each case.
Regarding `C[C@H](O)C(=O)Nc1c(I)c(C(=O)NC(CO)CO)c(I)c(C(=O)NC(CO)CO)c1I`, the Potency entry in test [1], in [2], in [3], in test [4], in test [5] and in test [6] was “inactive” each time. The Potency result in [7], in test [9] and in test [8] was “inactive” throughout.
`C[C@@H]1C(=O)NC2=Nc3cccc(Cl)c3CN21`: the Potency result in test [1], in test [2], in test [3], in test [4], in test [5] and in test [6] was “inactive” in each case. For the same compound, the Potency entry in test [7], in test [9] and in test [8] was “inactive” in each case.
For `N[C@H](CO)C(=O)O`, the Potency entry in [1], in [2], in [3], in test [4], in [5] and in test [6] was “inactive” each time. In addition, the Potency result in test [7] and in [8] was “inactive” in each case.
Consider `CCN1CCN(c2cc3c(cc2F)c(=O)c(C(=O)O)cn3C2CC2)CC1`, for which the Potency result in test [1], in [2], in test [3], in test [4], in test [5] and in test [6] was “inactive” in each case. The Potency result in test [7], in test [9] and in [8] was “inactive” throughout.
Consider `NCCCC[C@H](N[C@@H](CCc1ccccc1)C(=O)O)C(=O)N1CCC[C@H]1C(=O)O`, for which the Potency result in test [1], in [2], in [3], in test [4], in test [5] and in test [6] was “inactive” throughout. Further, the Potency result in test [7], in test [9] and in [8] was “inactive” in each case.
On to `CCCN1CCCC[C@H]1C(=O)Nc1c(C)cccc1C`, for which the Potency entry in test [1], in test [2], in test [3], in [4], in test [5] and in test [6] was “inactive” each time. For the same compound, the Potency entry in [7], in test [9] and in test [8] was “inactive” each time.
In the case of `O=S1(=O)c2cccc3cccc(c23)N1CCCN1CCN(c2ccc(F)cc2)CC1`, the Potency entry in test [1], in test [2], in [3], in [4], in test [5] and in [6] was “inactive” each time. Moreover, the Potency result in test [7], in [9] and in test [8] was “inactive” each time.
Take `CCC(C(=O)OCCN(CC)CC)c1ccccc1` (stereo not given): the Potency entry in test [1], in [2], in test [3], in test [4], in test [5] and in test [6] was “inactive” in each case. In addition, the Potency result in [7], in [9] and in test [8] was “inactive” in each case.
For the compound `O=C(CCN1CCC(c2ccccc2)C1)c1ccc2c(c1)OCCO2` (stereo not given), the Potency entry in [1], in [2], in [3], in test [4], in [5] and in test [6] was “inactive” in each case. For the same compound, the Potency result in [7], in test [9] and in test [8] was “inactive” throughout.
With `O=C1CCC(c2ccc(-n3ccnc3)cc2)=NN1`, the Potency entry in test [1], in test [2], in [3], in test [4], in test [5] and in [6] was “inactive” each time. For the same compound, the Potency result in test [7], in test [9] and in [8] was “inactive” each time.
In the case of `CC(C)(C(=O)c1cccnc1)c1cccnc1`, the Potency entry in test [1], in [2], in test [3], in test [4], in test [5] and in [6] was “inactive” in each case. Moreover, the Potency result in [7], in [9] and in test [8] was “inactive” throughout.
In the case of `CCOc1ccc(NC(=O)CC(C)O)cc1` (stereo not given), the Potency result in test [1], in test [2], in test [3], in test [4], in [5] and in test [6] was “inactive” throughout. Besides, the Potency entry in test [7], in [9] and in [8] was “inactive” in each case.
For `CN(C)CCCOc1nn(Cc2ccccc2)c2ccccc12`, the Potency result in [1], in test [2], in test [3], in test [4], in test [5] and in test [6] was “inactive” throughout. In addition, the Potency result in [7], in test [9] and in [8] was “inactive” each time.
As for `C#C[C@]1(O)CC[C@H]2[C@@H]3CCc4cc(OC5CCCC5)ccc4[C@H]3CC[C@@]21C`, the Potency result in test [1], in test [2], in test [4], in [5], in test [6] and in test [10] was “inactive” throughout. The Potency entry in test [7], in test [9] and in test [8] was “inactive” in each case.
With `CN1CCC(=C2c3ccccc3Sc3ccccc32)CC1`, the Potency in [1] is 11.2 µM (active); in test [2], 8.91 µM (active); in test [5], 10.7 µM (active); in [10] it was 3.79 µM (active); in test [7] it was 13.5 µM (active); in test [9] it was 9.53 µM (active). For the same compound, in test [8], the Potency is 11.2 µM (active).
Take `CCOc1ccc2nc3cc(N)ccc3c(N)c2c1`: the Potency was 6.31 µM (active) in [1]; 5.01 µM (active) in [2]; 5.01 µM (active) in [3]; 9.53 µM (active) in test [4]; 15.1 µM (active) in [5]; 12 µM (active) in [6]. Further, the Potency is 9.53 µM (active) in test [9] and 7.08 µM (active) in [8].
For the compound `CC[N+](CC)(CCNC(=O)C(=O)NCC[N+](CC)(CC)Cc1ccccc1Cl)Cc1ccccc1Cl`, the Potency in test [1] was 10 µM (active); in [2], 1.58 µM (active); in test [3], 4.47 µM (active); in test [5], 2.39 µM (active); in test [6], 4.78 µM (active); in [7], 1.07 µM (active). The Potency in test [9] was 3.79 µM (active); in [8] it was 7.94 µM (active).
For the compound `CC/C(=C(/CC)c1ccc(O)cc1)c1ccc(O)cc1`, the Potency result in [1], in test [2], in test [4], in test [5], in test [6] and in test [10] was “inactive” each time. Also, the Potency result in test [7], in test [9] and in [8] was “inactive” each time.
Take `CNCCC(Oc1ccccc1C)c1ccccc1` (stereo not given): the Potency result in test [1], in test [2], in [3], in [4], in test [6] and in test [7] was “inactive” in each case.
For `NC(=O)C(=O)N/N=C/c1ccc([N+](=O)[O-])o1`, the Potency entry in test [1], in test [2], in [3] and in test [8] was “inactive” each time.
Take `Cc1ccc(C(=O)C(C)CN2CCCCC2)cc1` (stereo not given): the Potency entry in [1], in test [2], in [4], in test [5], in test [6] and in test [10] was “inactive” each time. For the same compound, the Potency entry in test [7], in test [9] and in test [8] was “inactive” each time.
As to `Cc1c(C(N)=O)cc([N+](=O)[O-])cc1[N+](=O)[O-]`, the Potency entry in [1], in test [2], in test [3], in [5], in [6] and in [7] was “inactive” throughout. The Potency result in test [9] and in [8] was “inactive” throughout.
On to `CCCCOc1cc(C(=O)NCCN(CC)CC)c2ccccc2n1`, for which the Potency entry in [1], in test [2], in [4], in [5], in test [6] and in test [10] was “inactive” throughout. Besides, the Potency result in test [7], in test [9] and in test [8] was “inactive” each time.
In the case of `Oc1ccc(Cl)cc1Sc1cc(Cl)ccc1O`, the Potency entry in [1], in [2], in [3], in test [4], in test [6] and in test [7] was “inactive” in each case.
Take `C[C@@H](CN(C)C)CN1c2ccccc2Sc2ccccc21`: the Potency result in test [1], in test [2], in test [4], in test [7], in test [9] and in [8] was “inactive” each time.
Take `C[C@@H]1C[C@H]2[C@@H]3CCC4=CC(=O)C=C[C@]4(C)[C@@]3(F)[C@@H](O)C[C@]2(C)[C@H]1C(=O)CO`: the Potency entry in [1], in test [2], in [3], in test [5], in test [6] and in test [7] was “inactive” in each case. Moreover, the Potency result in test [9] and in [8] was “inactive” throughout.
For `CC(C)(C)CC(C)(C)c1ccc(O)c(Cc2ccc(Cl)cc2Cl)c1`, the Potency is 2.82 µM (active) in [1]; 3.16 µM (active) in test [2]; 1 µM (active) in test [3]; 3.79 µM (active) in test [4]; 1.51 µM (active) in test [7]; 1.69 µM (active) in test [9]. Further, in test [8], the Potency was 2.82 µM (active).
For the compound `CC(C)N=C(N)/N=C(\N)Nc1ccc(Cl)cc1`, the Potency entry in [1] and in [4] was “inactive” each time. In test [3], the Potency was 1 µM (active).
As for `COc1cccc(CCc2ccccc2OCC(CN(C)C)OC(=O)CCC(=O)O)c1` (stereo not given), the Potency in test [1] is 10 µM (active); in [2], 8.91 µM (active); in test [4], 16.9 µM (active); in [5], 4.78 µM (active); in test [7], 7.57 µM (active); in [9], 8.49 µM (active). For the same compound, the Potency in test [8] was 7.94 µM (active).
In the case of `CC(Cc1cccc(C(F)(F)F)c1)NCCOC(=O)c1ccccc1` (stereo not given), the Potency entry in test [1], in [2], in test [3], in [4], in test [6] and in test [7] was “inactive” throughout. Further, the Potency entry in test [9] and in test [8] was “inactive” each time.
